The results in this text go back to PubChem BioAssay (NCATS).

Experiment [1] addresses Thyroid hormone receptor beta (Homo sapiens) (UniProt P10828). In words: qHTS assay for small molecule antagonists of thyroid hormone receptor beta signaling (AID 588547; active = well fitted inhibition curve with a large enough effect in the signal ratio, with a control signal flat, not every such curve was filed as active; the % refers to the signal ratio;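 also: cells stimulated with 0.4 nM T3 agonist during compound exposure; % is scaled to controls: 0 for no effect and ±100 for the full control effect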). The settings on record: TR-UAS-bla HEK293, beta-lactamase ratio, antagonist mode, 18 h. A digest of the protocol: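 Inhibition of T3-driven (0.4nM final) beta-lactamase reporter activity was measured over 0.59 nM to 92 uM compound after 18 h at 37 C. The cells were GripTite HEK293 TR-UAS-bla in charcoal/dextran-stripped serum, with CCF4 ratio read-out and IC50 from Hill fits.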

Experiment [2] has as its target Voltage-gated inwardly rectifying potassium channel KCNH2 (Homo sapiens) (UniProt Q12809). In words: qHTS Assay for Small Molecule Inhibitors of the Human hERG Channel Activity (AID 588834).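 Also: top concentration of the series differs between compounds; % is scaled to controls: 0 for no effect and ±100 for the full control effect; lower thallium flux fluorescence means stronger hERG block; nearly all actives have a fitted effect of over 50% in size.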 Particulars: U2OS BacMam hERG, FluxOR thallium flux fluorescence; series mostly up to 46.1 µM. In short, it runs like this: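 Homogeneous FluxOR thallium flux assay using hERG-expressing U2OS cells (BacMam). Compound treatment about 10 minutes preceded stimulation; reduced fluorescence taken as channel block.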

In experiment [3] the target is Luciferin 4-monooxygenase (Photinus pyralis) (UniProt P08659). Description: Biochemical firefly luciferase enzyme assay for NPC (AID 624030).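 Also: purified P. pyralis luciferase at 10 nM with luciferin and ATP substrate; 0% = DMSO and -100% = full luciferase inhibition by PTC124 control; nearly all actives have a fitted effect of over 70% in size.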 Particulars: purified P. pyralis luciferase, luminescence, 5 min; series mostly up to 58.6 µM. A digest of the protocol:
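Direct inhibition of firefly luciferase enzyme (10 nM final, 50 mM Tris Acetate) assessed by luminescence within 5 minutes. Percent activity scaled between DMSO and PTC124 positive control, with concentration-effect curves classified by fit quality and response.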

Experiment [4] is described as follows: S16 Schwann cell viability assay (CellTiter-Glo assay) (AID 624031).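 Also: native untransfected S16 rat Schwann cells; plate controls were DMSO-treated cells for no effect and cell-free wells for full effect; nearly all actives have a fitted effect of over 70% in size.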 Particulars: S16 rat Schwann cells viability, 24 h; series mostly up to 57.5 µM. A digest of the protocol: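 Rat S16 Schwann cells without reporter constructs received compound or DMSO for 24 h at 37 °C under 5% CO2. Cellular ATP was then quantified by CellTiter-Glo luminescence, with vehicle wells defined as 0% activity and cell-free wells as reference.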

Experiment [5] can be described thus: S16 Schwann cell PMP22 intronic element firefly luciferase assay (AID 624032).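 Also: plate controls were DMSO for no effect and PTC124 positive control mean for full effect; nearly all actives have a fitted effect of over 30% in size.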 The settings on record: S16 rat Schwann cells, PMP22 element FLuc, 24 h; series mostly up to 57.5 µM. In short, it runs like this:
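Luciferase reporter of PMP22 intronic-element expression in stably transfected S16 rat Schwann cells, read by ONE-Glo luminescence after 24 h compound exposure at 37 C. Activity scaled between DMSO (0%) and positive-control PTC124; concentration-effect curves quality-classified.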

Experiment [6] in a line: S16 Schwann cell PMP22 intronic element beta-lactamase assay (AID 624044; calls by dose curve;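 also: 0% = DMSO and -100% = potassium clavulanate positive control; nearly all actives have a fitted effect of over 15% in size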). The settings on record: S16 rat Schwann cells, PMP22 element beta-lactamase FRET, 24 h; ratio activity, negative = inhibition: at 38.3 µM (top of the series) unless noted. In short, it runs like this: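 Beta-lactamase reporter under a PMP22 intronic regulatory element in stable S16 rat Schwann cells; 24 h compound exposure. 460 nm blue signal normalized between DMSO (0%) and potassium clavulanate, with 535 nm FRET tracking viability; curves classed by r2 and response.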

Experiment [7] is described as follows: qHTS assay for small molecule activators of the nuclear factor-kappa B (NF-kB) signaling pathway (AID 651749; active = well fitted activation curve with a large enough effect in the signal ratio; the % refers to the signal ratio; also: % of control where 0% means no effect). The settings on record: NF-kB-bla ME-180 cells, beta-lactamase FRET ratio, 16 h; hits give high values. A digest of the protocol:
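FRET-based beta-lactamase detection in ME-180 cells reports NF-kB response-element-driven transcription following overnight (16 hr) compound treatment.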

Experiment [8] can be described thus: qHTS assay for environmental chemicals that activate the Aryl hydrocarbon Receptor (AhR) signaling pathway (AID 651777). Also: % of control where 0% means no effect; nearly all actives have a fitted effect of over 15% in size. The settings on record: 1A2-DRE human hepatoma cells, luciferase, 24 h; activation: hits give high values. A digest of the protocol: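 Measured luciferase activity, read 30 min after One-Glo addition at room temperature, from human hepatoma cells bearing a dioxin response element–CYP1A2 promoter reporter and exposed to compound for 24 hr at 37 C.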

Experiment [9] concerns the target Peroxisome proliferator-activated receptor alpha (Homo sapiens) (UniProt Q07869). In words: qHTS assay for small molecule agonists of the peroxisome proliferator-activated receptor alpha (PPARalpha) signaling pathway (AID 651778). Also: % of control where 0% means no effect. Particulars: PathHunter PPARalpha complementation, chemiluminescence, 6 h; hits give high values. A digest of the protocol: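 Chemiluminescence from complemented enzyme reported PPARalpha activation in cells after 6 hr of compound treatment at 37 C. The detection reagent was incubated for 60 min at room temperature, and compounds were scored as agonists.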

Experiment [10] can be described thus: qHTS assay for small molecule agonists of the antioxidant response element (ARE) signaling pathway (AID 651741; active = well fitted activation curve with a large enough effect in the signal ratio; the % refers to the signal ratio; also: potency is read from the fitted curve at half-maximal effect; as to activation: % of control where 0% means no effect). The settings on record: HepG2 ARE-bla reporter, beta-lactamase FRET ratio, 16 h; series mostly up to 96 µM. A digest of the protocol: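 Agonist activity is measured as ARE-driven beta-lactamase expression in a stable HepG2 reporter line, using 16 h compound treatment at 37 C and a FRET substrate fluorescence readout after 2 h.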

The nature of experiment [11]: qHTS assay for small molecule activators of the p53 signaling pathway (AID 651743; active = well fitted activation curve with a large enough effect in the signal ratio, not every such curve was filed as active; the % refers to the signal ratio; also: % of control where 0% means no effect). Particulars: HCT-116 p53RE-bla, beta-lactamase FRET ratio, 16 h; activation: hits give high values. A digest of the protocol:
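A beta-lactamase reporter under p53 response element control, stably carried by HCT-116 cells, reported pathway activation. Test compounds were applied for 16 hours at 37 C, and fluorescence was measured 2 hours after adding the B/G FRET substrate.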

Experiment [12] addresses Tumor necrosis factor (Homo sapiens) (UniProt P01375). In words: qHTS assay to identify small molecules that stimulate Tumor Necrosis Factor-alpha (TNF-alpha) secretion (AID 651757; active = well fitted curve in the direction sought with a large enough effect in the signal ratio; the % refers to the signal ratio; also: 0% is about no effect). The settings on record: Human cells, HTRF 665/615 ratio; series mostly up to 92.2 µM. In short, it runs like this:
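THP-1 cells, 3000/well; compound 17 hrs, 37 C; add cryptate/XL665 anti-TNF-alpha antibody pair; 3 hr RT; TR-FRET (HTRF) read of secreted TNF-alpha. Quantitative HTS format.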

The nature of experiment [13]: qHTS assay for small molecule disruptors of the mitochondrial membrane potential - 1 hr assay (AID 651754; calls by dose curve; also: % is scaled to controls: 0 for no effect and ±100 for the full control effect; nearly all actives have a fitted effect of over 35% in size). The settings on record: series mostly up to 92.2 µM. In short, it runs like this:
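Read-out: dye fluorescence at 490 nm ex/535 nm em (monomers) and 540 nm ex/590 nm em (aggregates) in HepG2 cells. Compound exposure 1 hr at 37C, followed by 30 min dye loading.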

The nature of experiment [14]: qHTS assay for small molecule disruptors of the mitochondrial membrane potential - 5 hr assay (AID 651755; calls by dose curve; also: % is scaled to controls: 0 for no effect and ±100 for the full control effect; nearly all actives have a fitted effect of over 40% in size). Particulars: JC-1-type ratio dye; series mostly up to 92.2 µM. In short, it runs like this:
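Membrane-potential dye readout: red aggregate (540 ex/590 em) versus green monomer (490 ex/535 em) fluorescence after 30 min dye loading, following 5 hr compound exposure at 37C of overnight-plated HepG2 cells.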

“And” between values parts separate entries of the source, which are not always exact repeats. Identical values can stand only once. Values without a mark were called inactive. Records with an inconclusive call do not appear. The source made the active and inactive calls. Unless noted, calls follow the shape of the dose curve; as a rule, active = well fitted curve in the direction sought with a large enough effect; inconclusive = small, poorly fitted or top-dose-only effect, or another doubt; inactive = no such curve, though single readings can be large; an effect the other way counts as inactive or inconclusive.

Tumor necrosis factor (Homo sapiens), sequence (P01375 whole entry, looked up): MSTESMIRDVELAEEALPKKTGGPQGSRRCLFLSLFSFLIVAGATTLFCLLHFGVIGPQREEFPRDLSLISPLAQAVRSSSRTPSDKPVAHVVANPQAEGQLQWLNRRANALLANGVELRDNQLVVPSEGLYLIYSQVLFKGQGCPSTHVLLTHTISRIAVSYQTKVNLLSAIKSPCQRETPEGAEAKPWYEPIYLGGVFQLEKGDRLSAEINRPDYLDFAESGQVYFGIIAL
Peroxisome proliferator-activated receptor alpha (Homo sapiens), sequence (Q07869 whole entry, looked up): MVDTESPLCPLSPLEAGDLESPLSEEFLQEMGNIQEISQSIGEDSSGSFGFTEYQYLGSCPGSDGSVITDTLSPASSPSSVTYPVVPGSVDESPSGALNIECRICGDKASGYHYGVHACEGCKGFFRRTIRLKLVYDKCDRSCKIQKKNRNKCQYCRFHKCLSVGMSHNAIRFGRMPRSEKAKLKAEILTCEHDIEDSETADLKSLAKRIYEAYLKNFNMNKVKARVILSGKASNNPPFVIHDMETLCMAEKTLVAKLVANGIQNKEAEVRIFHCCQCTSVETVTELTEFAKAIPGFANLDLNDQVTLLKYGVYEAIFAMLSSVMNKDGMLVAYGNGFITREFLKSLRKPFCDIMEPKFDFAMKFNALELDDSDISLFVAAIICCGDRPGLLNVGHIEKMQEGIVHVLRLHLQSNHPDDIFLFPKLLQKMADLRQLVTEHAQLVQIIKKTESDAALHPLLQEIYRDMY
Voltage-gated inwardly rectifying potassium channel KCNH2 (Homo sapiens), sequence (Q12809 whole entry, looked up): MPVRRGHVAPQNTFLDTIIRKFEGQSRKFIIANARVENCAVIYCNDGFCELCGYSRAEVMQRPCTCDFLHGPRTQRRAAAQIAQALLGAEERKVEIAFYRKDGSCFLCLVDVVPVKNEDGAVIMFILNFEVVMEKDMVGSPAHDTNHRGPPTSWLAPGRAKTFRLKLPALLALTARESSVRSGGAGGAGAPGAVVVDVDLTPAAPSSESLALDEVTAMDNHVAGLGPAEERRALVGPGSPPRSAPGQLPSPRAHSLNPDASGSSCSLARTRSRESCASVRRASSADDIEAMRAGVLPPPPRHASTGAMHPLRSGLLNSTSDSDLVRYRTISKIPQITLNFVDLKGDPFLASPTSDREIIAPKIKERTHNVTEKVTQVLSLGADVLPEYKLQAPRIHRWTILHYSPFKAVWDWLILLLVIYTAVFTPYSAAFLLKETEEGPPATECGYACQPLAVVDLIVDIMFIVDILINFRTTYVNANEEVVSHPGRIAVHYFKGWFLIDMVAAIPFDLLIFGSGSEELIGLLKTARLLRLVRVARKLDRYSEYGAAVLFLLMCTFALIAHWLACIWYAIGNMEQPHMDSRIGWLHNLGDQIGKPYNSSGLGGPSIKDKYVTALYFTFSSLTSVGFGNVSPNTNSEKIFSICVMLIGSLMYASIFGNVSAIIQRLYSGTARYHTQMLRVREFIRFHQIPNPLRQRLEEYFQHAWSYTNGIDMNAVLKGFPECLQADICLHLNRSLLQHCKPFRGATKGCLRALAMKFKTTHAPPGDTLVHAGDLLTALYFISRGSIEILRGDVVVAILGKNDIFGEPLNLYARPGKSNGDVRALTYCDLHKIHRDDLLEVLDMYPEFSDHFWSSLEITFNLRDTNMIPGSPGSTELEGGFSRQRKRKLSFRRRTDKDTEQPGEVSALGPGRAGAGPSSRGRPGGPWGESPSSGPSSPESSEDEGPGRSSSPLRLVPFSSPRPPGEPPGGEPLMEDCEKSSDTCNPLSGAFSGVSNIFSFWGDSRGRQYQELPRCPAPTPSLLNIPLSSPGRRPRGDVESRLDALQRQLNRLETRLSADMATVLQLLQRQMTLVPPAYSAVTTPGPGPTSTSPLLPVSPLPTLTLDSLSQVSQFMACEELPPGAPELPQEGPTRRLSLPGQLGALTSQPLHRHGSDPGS
Thyroid hormone receptor beta (Homo sapiens), sequence (P10828 whole entry, looked up): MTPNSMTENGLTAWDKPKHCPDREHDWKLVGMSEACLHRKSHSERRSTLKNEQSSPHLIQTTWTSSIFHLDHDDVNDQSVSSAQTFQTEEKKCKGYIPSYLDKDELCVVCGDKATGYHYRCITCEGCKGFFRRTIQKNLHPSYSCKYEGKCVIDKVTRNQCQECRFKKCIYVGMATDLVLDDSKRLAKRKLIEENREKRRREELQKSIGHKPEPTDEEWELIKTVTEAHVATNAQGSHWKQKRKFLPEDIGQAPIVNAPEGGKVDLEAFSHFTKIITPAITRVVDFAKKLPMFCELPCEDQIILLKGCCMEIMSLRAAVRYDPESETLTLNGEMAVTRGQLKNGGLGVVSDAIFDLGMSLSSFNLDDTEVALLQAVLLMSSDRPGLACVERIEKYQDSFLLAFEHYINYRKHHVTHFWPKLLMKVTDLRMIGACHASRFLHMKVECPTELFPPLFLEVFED
Luciferin 4-monooxygenase (Photinus pyralis), sequence (P08659 whole entry, looked up): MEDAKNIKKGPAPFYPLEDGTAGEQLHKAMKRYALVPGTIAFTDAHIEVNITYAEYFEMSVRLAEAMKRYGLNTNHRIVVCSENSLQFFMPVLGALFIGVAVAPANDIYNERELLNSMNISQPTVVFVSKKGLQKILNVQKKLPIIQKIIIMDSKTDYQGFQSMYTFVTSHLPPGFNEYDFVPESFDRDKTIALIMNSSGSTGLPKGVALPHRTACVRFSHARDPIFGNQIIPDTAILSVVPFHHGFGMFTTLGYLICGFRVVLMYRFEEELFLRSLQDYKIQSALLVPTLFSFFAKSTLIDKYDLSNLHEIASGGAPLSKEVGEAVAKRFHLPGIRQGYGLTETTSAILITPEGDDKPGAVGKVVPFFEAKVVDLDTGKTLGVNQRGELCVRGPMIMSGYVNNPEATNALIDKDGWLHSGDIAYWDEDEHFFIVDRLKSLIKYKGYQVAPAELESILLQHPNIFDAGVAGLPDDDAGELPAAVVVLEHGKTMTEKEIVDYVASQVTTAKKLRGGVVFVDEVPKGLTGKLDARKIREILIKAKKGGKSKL

On to `OC[C@H]1O[C@@](CO)(O[C@H]2O[C@H](CO)[C@@H](O)[C@H](O)[C@H]2O)[C@@H](O)[C@@H]1O`, for which the activity change % (negative = inhibition) in [1] is -5.25%. Besides, the Potency entry in [2], in [3], in [4] and in experiment [5] was “inactive” each time. In addition, the ratio activity, negative = inhibition in experiment [6] is 0%. The activation in experiment [7] was -1.26%; in experiment [8], 1.69%. The max response in experiment [9] is 0.569%.

For the compound `c1ccc2ccccc2c1`, the activity change % (negative = inhibition) in experiment [1] was 2.25% and -17.5%. Besides, the Potency result in [2], in [3], in experiment [4], in experiment [5], in experiment [10] and in experiment [12] was “inactive” each time. The activation in experiment [11] is -7.12% and -1.33%; in experiment [7] it was 0.258% and -0.756%; in [8], 0.0968% and 0.369%. Also, the max response in experiment [9] was -3.91% and 0.0956%.

For `CO/N=C(/C(=O)N[C@@H]1C(=O)N2C(C(=O)O)=C(COC(N)=O)CS[C@H]12)c1ccco1`, in [1], the activity change % (negative = inhibition) is -0.0158%. In addition, the Potency result in experiment [2], in experiment [3], in [4], in [5], in [13] and in experiment [14] was “inactive” throughout. Also, the Potency result in experiment [12] was “inactive”. The ratio activity, negative = inhibition in experiment [6] was 0.236%. Moreover, the Potency in experiment [10] is 42.2 µM (active). Also, the activation was 1.84% in experiment [11], -0.141% in [7] and -0.274% in [8]. The max response in [9] was -0.921%.

Take `CCCCC(CC)COS(=O)(=O)O` (centres undefined): the activity change % (negative = inhibition) in experiment [1] was 9.71%. The Potency result in [2], in [3], in experiment [4] and in experiment [5] was “inactive” each time. The activation in experiment [7] was -1.03%; in experiment [8], -1.44%. In experiment [9], the max response is -1.27%.

Consider `CN(CCO)CC(O)Cn1cnc2c1c(=O)n(C)c(=O)n2C` (centres undefined) (tested in a mixture with another compound), for which the activity change % (negative = inhibition) in [1] is 12.1%. Further, the Potency result in [2], in [3], in experiment [4], in experiment [5] and in experiment [10] was “inactive” throughout. Also, the activation in experiment [7] is 1.88%; in experiment [8] it was -0.921%. In addition, the max response in experiment [9] is -0.0909%.

With `CO`, the activity change % (negative = inhibition) in experiment [1] is 0.348%. In addition, the Potency result in experiment [2], in [3], in experiment [4], in [5] and in [12] was “inactive” in each case. Moreover, the figures for the activation in [11], in experiment [7] and in experiment [8] were -0.522%, -0.694% and -0.288%, respectively. Also, the max response in experiment [9] is -6.03%.

With `Nc1nccs1`, in experiment [1], the activity change % (negative = inhibition) is 8.98%. For the same compound, the Potency result in experiment [2], in experiment [3], in experiment [4], in experiment [10] and in experiment [12] was “inactive” in each case. In addition, the figures for the activation in experiment [11], in experiment [7] and in experiment [8] were 2.07%, 0.221% and 1.04%, respectively. The max response in [9] was -4.35%.

On to `CC1=CC(=O)NS(=O)(=O)O1`, for which the activity change % (negative = inhibition) in experiment [1] was 2.81%. For the same compound, the Potency result in experiment [2], in experiment [3], in [4], in [5], in experiment [10] and in [13] was “inactive” in each case. Further, the Potency entry in [14] and in experiment [12] was “inactive” throughout. The ratio activity, negative = inhibition in experiment [6] is 1.96%. The activation in experiment [7] was -0.0661% and 0.935%; in experiment [8] it was -1.78% and 1.57%. The max response in [9] was -1.04% and -0.299%.
